{"source": "patent US20210230599", "about": "“STEM-LOOP COMPOSITIONS AND METHODS FOR INHIBITING INTERLEUKIN-8” (VITRISA THERAPEUTICS, INC., published 2021)"}
{"target": "Interleukin-8 (IL8, CXCL8), C-terminal His-tagged (Homo sapiens, UniProt P10145 SEQ:1-72)", "assay": "competition; competition TR-FRET; G18C", "settings": "tags: C-terminal 6xHis (Sino Biological); ssRNA; 2'-F G, 2'-OMe A/C/U, 5' C6NH2, 3' idT", "procedure": "To better understand the sequence requirements and to confirm the stem structures of members of the Aptamer 3 family as determined from sequence covariation analysis from both the primary and secondary (degenerate) selections, a series of variants which included mutations and deletions to the predicted stems were synthesized and screened (Table 24). Activity of each of these variants were tested using a time resolved competition TR-FRET assay in which the labeled parent Aptamer 3 was competed with increasing concentrations of unlabeled variants for binding to IL8 (FIG. 14). Briefly, 2-fold dilutions of thermally equilibrated aptamers were made in TR-FRET Buffer (50 mM MOPS, pH 7.4, 125 mM NaCl, 5 mM KCl, 50 μM CHAPS, 0.1 mg/mL BSA, 1 mM CaCl₂, and 1 mM MgCl₂). 5 μL of aptamer or control solution was added to 5 μl mix of 10 nM C-terminal His-tagged-IL8, 60 nM ALEXA FLUOR® 647-labeled Aptamer, and 5 nM anti-His-Eu (Perkin Elmer) in a black wall low volume 384 well plate (Greiner). For control, 5 μl of 1000-fold excess of unlabeled parent aptamer or 5 μl TR-FRET buffer alone was added to the mix of ALEXA FLUOR® 647-labeled aptamer, His-IL8, and anti-His-Eu. The plate was covered with a plate seal and subsequently incubated in the dark for 1 hour at room temperature. The plate was read on a Biotek CYTATION™ 5 plate reader. […]", "units": {"binding signal": "fold worse than Aptamer 3"}}
{"sequence": "UGAUGACGGUAGAUUACCGGUAGAGUGACCGCAUCU", "binding signal": "> 10"}
